# Only some compounds are listed: those with a hit (about 13% of all), similar ones and a draw of the others.
# USP8 inh = blocks human USP8 ubiquitin-rhodamine cleavage; P40818; purified USP8, Ub-rhodamine cleavage fluorescence, 30 min; inhibition, % at 20 µM; 47,000 tested, 4.2% active
# USP17 inh = blocks human USP17 ubiquitin-rhodamine cleavage. AID 1645855. A8MUK1. 47,000 tested, 6.5% active. purified USP17, Ub-rhodamine cleavage fluorescence, 3 h. inhibition, % at 50 µM
# Target sequence (A8MUK1 whole entry, looked up): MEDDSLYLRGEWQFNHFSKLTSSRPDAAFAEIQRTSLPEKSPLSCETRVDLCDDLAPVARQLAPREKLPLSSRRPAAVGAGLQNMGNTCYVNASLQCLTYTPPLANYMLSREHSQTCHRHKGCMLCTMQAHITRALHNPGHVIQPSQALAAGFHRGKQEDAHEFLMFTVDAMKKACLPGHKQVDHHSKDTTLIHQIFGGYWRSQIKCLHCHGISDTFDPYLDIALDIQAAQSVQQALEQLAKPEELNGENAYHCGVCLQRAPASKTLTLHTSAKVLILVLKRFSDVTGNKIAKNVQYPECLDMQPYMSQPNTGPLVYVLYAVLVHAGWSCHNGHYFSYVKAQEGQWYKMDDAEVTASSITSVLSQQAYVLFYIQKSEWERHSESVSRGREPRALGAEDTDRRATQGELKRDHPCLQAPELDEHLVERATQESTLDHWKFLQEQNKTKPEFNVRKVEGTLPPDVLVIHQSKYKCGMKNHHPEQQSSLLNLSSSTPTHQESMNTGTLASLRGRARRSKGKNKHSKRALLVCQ
# USP30 block = human USP30 deubiquitinase inhibition; Q70CQ3; inhibition, % at 25 µM; purified USP30, Ub-rhodamine cleavage fluorescence; 47,000 tested, 5.3% active
# USP28 inh = blocks human USP28 ubiquitin-rhodamine cleavage; inhibition, % at 25 µM; 47,000 tested, 3% active; purified USP28, Ub-rhodamine cleavage fluorescence, 30 min
# OTUD3 inh = blocks human OTUD3 ubiquitin-rhodamine cleavage | Q5T2D3 | purified OTUD3, Ub-rhodamine fluorescence, 2 h | inhibition, % at 25 µM | 47,000 tested, 0.7% active | AID 1645858
# * marks the source's active call; other numbers are inactive results; . = no result shown. Rule as the data show it: active = inhibition above about 30%; inactive = the rest.
SMILES,USP8 inh,USP17 inh,USP30 block,USP28 inh,OTUD3 inh
Cc1ccc(C(=O)Nc2cc3c4c(c2)CC(=O)N4CCC3)cc1C,30*,10,-5,72*,8
COc1ccc(O)c(C(=O)c2cc(C#N)c(=O)n(-c3cccc(C(F)(F)F)c3)c2)c1,65*,17,-33,10,-15
O=C(Cn1cnc(-c2noc(-c3ccc(F)cc3)n2)c1)Nc1ccccc1F,67*,10,3,0,10
O=C(Nc1cccc(F)c1)c1cc(-c2ccncc2)n(-c2ccc(F)cc2)n1,11,6,15,2,3
Cc1ccc(C(=O)Nc2nccnc2C(=O)NCc2ccccc2F)cc1,-8,23,-9,-2,-7
CCc1nnc(NC(=O)Cn2ncc3ccccc32)s1,5,0,0,15,18
COc1ccc2c(c1)C/C(=C/c1ccc(Cl)cc1)CC2=O,-1,1,9,14,12
CC1=C(C)C(N(c2ccccc2)c2ccccc2)N(CCC(C)C)C1=O (configuration not stated),95*,76*,16,16,10
O=C(CCC1CCCCC1)Nc1ccccc1C(=O)N1CCOCC1,80*,70*,40*,34*,29
CCCN(CC(=O)Nc1ccccc1C)CC(=O)Nc1cccc2ccccc12,13,19,37*,19,26
COc1cc2c(cc1OC)CC(=O)N(Cc1c(F)cccc1Cl)C=C2,37*,16,10,22,10
O=c1ccn(-c2ccccc2)nc1-c1nc(-c2ccc(Br)cc2)no1,62*,37*,21,13,14
Cc1c(C(=O)OCC(=O)Nc2ccc3c(c2)OCO3)oc2ccc(Br)cc12,-26,-4,-41,-4,0
CCc1cc(=O)n(CC(=O)Nc2ccc3c(c2)OCCO3)c2c1c(C)nn2-c1ccc(C)cc1,44*,31*,32*,17,15
N#Cc1cccc(Cn2cc(S(=O)(=O)N3CCCCC3)ccc2=O)c1,20,10,29,10,15
CCN1CC2(CCN(c3ncccn3)CC2)COc2ccccc2S1(=O)=O,-2,-17,0,0,-3
Cn1c(SCC(=O)Nc2ccccc2Br)nnc1-c1ccccn1,3,9,14,8,8
O=C(Nc1ccc2ccccc2c1)C(=O)C1C(=O)Nc2ccccc21 (configuration not stated),62*,-22,-188,-17,-13
Cc1ccc(Cl)c(-n2nnc(C(=O)Nc3ccccc3F)c2C)c1,6,11,13,9,12
Cc1ccc(NCc2cc3c(C(C)(C)C)nn(-c4ccc(Cl)cc4)c3[nH]c2=O)cc1C,88*,43*,3,-4,14
CC(=O)Nc1ccc(-n2cnc(C(=O)NCc3ccc(F)cc3)c2)nc1,16,7,12,11,11
COc1cccc(NC(=O)Cn2c(COc3ccccc3)nc3ccccc32)c1,15,63*,27,2,0
CC(C)CC1NC(=O)C2CCCN2C1=O (configuration not stated),54*,71*,18,51*,33*
O=C(NC1CC1)C1c2ccccc2C(=O)N(c2ccccc2)C12CCCCC2 (configuration not stated),7,3,5,-1,4
Cc1ccc(NC(=O)Cn2c(=O)n(CCCCC(=O)NCc3ccco3)c(=O)c3ccccc32)cc1C,13,5,0,-13,-8
O=C(Cn1nc(-c2ccco2)ccc1=O)Nc1cccc(Br)c1,1,37*,29,12,13
O=C(COc1ncnc2sc(-c3ccccc3)cc12)Nc1ccc2c(c1)OCCO2,28,.,-23,-2,-1
CC(=O)N1CCc2c(sc(NC(=O)C3CC3)c2C(N)=O)C1,50*,28,-16,0,-10
Cc1ccc(-n2c(Cc3cccn3C)nnc2SCC(=O)N2CCCC2)cc1,-34,-30,-82,-35,-30
Cc1ccc2c(c1)OCC(=O)N2Cc1nc(-c2ccccc2)no1,-2,45*,26,29,10

# Screens: PubChem BioAssay, Buhrlage Lab, Dana-Farber Cancer Institute and Novartis Institutes for BioMedical Research (Cambridge, Mass)
